# Compounds without any hit were thinned out: in the full panel of roughly 83,000, 20% have a hit.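 Results are percent growth after 48 hours of single-concentration exposure. 100 means growth as in untreated cells, lower positive values show inhibition; negative values down to -100 show cell death.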 A number with no mark means an inactive call. Active and inactive are the calls of the source. How the source made its calls: active means growth percent below 10; inactive means the rest.
# How the values were obtained:
# Assay in all cases: NCI-60 one-dose screen, 48 h (100 = growth as untreated, 0 = no growth, -100 = all killed)
# Conditions in all cases: 10 µM unless noted
# DU-145 prostate = system: DU-145 prostate
# K-562 leukemia = system: K-562 leukemia
# MALME-3M melanoma = system: MALME-3M melanoma
# MDA-MB-231 breast = system: MDA-MB-231 breast
# RXF 393 renal = system: RXF 393 renal
# SF-268 CNS = system: SF-268 CNS
# SF-295 CNS = system: SF-295 CNS
# SF-539 CNS = system: SF-539 CNS
# UACC-257 melanoma = system: UACC-257 melanoma
# M14 melanoma = system: M14 melanoma
SMILES,growth (DU-145 prostate),growth (K-562 leukemia),growth (MALME-3M melanoma),growth (MDA-MB-231 breast),growth (RXF 393 renal),growth (SF-268 CNS),growth (SF-295 CNS),growth (SF-539 CNS),growth (UACC-257 melanoma),growth (M14 melanoma)
O=[N+]([O-])c1cc(Cl)c2[nH]c3c(Cl)cc([N+](=O)[O-])cc3c2c1,22.9%,3.44% (active),-16.5% (active),-30.3% (active),12.4%,12.9%,-35.5% (active),23.8%,-52.2% (active),16.3%
Cc1ccc(S(=O)(=O)n2cc(C(=O)C(=O)Nc3ccncc3)c3ccccc32)cc1,22.4%,23.8%,48.4%,42.9%,9.66% (active),44.6%,16.4%,15%,63.3%,18.1%
Brc1ccc(-c2[nH]ncc2-c2c[nH]c3ccccc23)cc1,108%,88.4%,90.6%,67.7%,103%,89%,96.2%,93.3%,91.6%,89.7%
CC12CCC3C4(C)COC(c5ccccc5Cl)OC4CCC3(C)C1CC(C1=CCOC1=O)O2 (stereo not given),83.9%,23.9%,90.6%,71.7%,80.4%,70.1%,64.3%,84.7%,49.3%,65.9%
CCOC(=O)c1c(NS(=O)(=O)c2ccc(C)cc2)sc2c1CCC1(C2)OCCO1,114%,89.5%,114%,99.7%,103%,93.6%,93.1%,93.7%,96.2%,104%
COc1cc(/C=N\NC(=O)CN2CCN(c3cc4c(cc3F)c(=O)c(C(=O)N/N=C/c3cc(OC)c(OC)c(OC)c3)cn4C3CC3)CC2)cc(OC)c1OC,8.55% (active),5.07% (active),-15.8% (active),-16.1% (active),-3.67% (active),-6.34% (active),17.4%,-68.2% (active),22.2%,18.2%
CC(C)(C)n1cc(-c2ccnc(NCCCNS(=O)(=O)c3cccc(F)c3)c2)c(-c2cccc(O)c2)n1,66%,2.9% (active),50.3%,37.3%,46.5%,54%,31.6%,39.3%,52.9%,34.9%
COc1ccc2c(c1)[nH]c(=O)c1c3cccc(F)c3cn21,9.01% (active),36.4%,50.9%,27.7%,-26.9% (active),18%,-32.1% (active),22.8%,44.8%,40.4%
CC12CCC3C4(C)COC(c5ccco5)OC4CCC3(C)C1CC(C1=CCOC1=O)O2 (stereo not given),107%,92.6%,98.5%,90.2%,99.3%,98.5%,97.9%,107%,110%,98.6%
Cc1ccc(C(=O)NCCCNc2nccc(-n3ccc4cccnc43)n2)cc1,96.5%,92.1%,111%,104%,102%,94.7%,96%,99.2%,107%,102%
CCOC(=O)c1cn2c3c(cccc3c1=O)C(=O)/C(=C/c1cccc(Cl)c1Cl)C2,106%,91%,116%,89.5%,87%,87.9%,95.8%,101%,87.5%,98.7%
O=C1C(Cl)=C(Nc2ccccn2)C(=O)c2ccccc21,-10.9% (active),29.6%,-16.4% (active),62.1%,95.3%,58.8%,82.9%,25.4%,-10% (active),89.5%
CCCCN(CCCC)C(=N)c1ccnc2ccccc12,117%,110%,98.8%,119%,127%,103%,93.8%,113%,66.2%,110%
